Hit rate of the full screen: of about 69,000 compounds, about 950 (1.4%) showed an effect of 50% or more. This excerpt belongs to a sample that is enriched for strong results.
system: Mycobacterium tuberculosis; test: Cornell M. t heat shock assay; format: functional, organism-based; design: dose or concentration left out as unconfirmed; note: in the data most compounds retested in dose-response had high values

SMILES	Percent Effect
CC(C)C[C@H](N)COc1cccc(F)c1Oc1cccc(Cl)c1	103.9%
CN(CCOc1cccc(F)c1)CC(=O)Nc1ccncc1	-17.11%
CCCn1cc(-c2ccnc(NC3CCc4ccccc43)n2)c(C)n1 (stereo not drawn)	18.89%
COCCn1cc(C(=O)N2CCCC2c2cccc(F)c2)ccc1=O (stereo not drawn)	-4.621%
CCCc1nc(CNC(C)Cn2cccn2)cs1 (stereo not drawn)	69.81%
CC(=O)N1CCC2(CC1)CN(C(=O)[C@@H]1CSCN1)c1ccc(Cl)cc12.O=C(O)C(F)(F)F	52.14%
COCCN1CCC2(C1)c1ccccc1S(=O)(=O)N2C.O=C(O)C(F)(F)F (stereo not drawn)	24.71%
Cn1ncc2c1CN(Cc1ccc(F)cc1)CC2COCC1CC1.O=C(O)C(F)(F)F.O=C(O)C(F)(F)F (stereo not drawn)	-18.92%
c1cnn(CCNCc2csc(-c3ccsc3)n2)c1	52.72%
O=C(O)CC(O)(CC(=O)O)C(=O)O.c1ccc([C@@H]2CN(Cc3cccnc3)C[C@H]2c2cc[nH]n2)cc1	-3.502%
CC(C)Cc1cc(CN2C[C@H]3CC[C@@H]2CN(Cc2cscn2)C3)n[nH]1	107.7%
CC1Cc2cc(-c3cncn3CC(=O)NC(C)(C)C)ccc2N1C.Cl (stereo not drawn)	-7.03%
COCC(=O)N(C)Cc1nc(N2CCCC2)ncc1-c1ccncc1.Cl	-16.19%
Cc1cc2c(=O)n3c(nc2s1)CCN(Cc1c[nH]cn1)CC3.Cl	-21.28%
COC(=O)CC(C)(C)CC(=O)N1CCC(C(F)(F)F)CC1	-1.161%
c1cncc(O[C@H]2COCCN(Cc3c[nH]c4ccccc34)C2)c1	58.82%
CC(C1CCN(Cc2c(Cl)cncc2Cl)CC1)N1CCOCC1 (stereo not drawn)	-44.11%
CC(C)Cn1cc(C(=O)NC2CCS(=O)(=O)C2)c2ccccc2c1=O (stereo not drawn)	1.323%
Cc1nc(C(=O)N[C@H]2COC[C@@H]2N2CCCCC2)cs1	-0.7621%
CCC1=N[C@@]2(CC[C@@H]3CN(Cc4ccc(Cl)cc4)C[C@@H]32)C(=O)N1.O=C(O)C(F)(F)F	4.216%
NC(=O)C1Cn2ccnc2C2(CCN(C(=O)NC3CCCC3)CC2)O1.O=C(O)C(F)(F)F (stereo not drawn)	2.522%
O=C(NCCc1cccs1)[C@H]1CO[C@H]2CCN(CC3CC3)C[C@H]2C1.O=C(O)C(F)(F)F	1.069%
Cc1cc(C)n(CC(=O)NC(Cc2ccsc2)c2ccccn2)c(=O)n1.Cl (stereo not drawn)	93.95%
CC/N=c1\nc(NCC)nc2n1C(O)(Nc1cc(C)ccc1C)CS2 (stereo not drawn)	7.529%

SMILES	Percent Effect
Cc1cc(Nc2ccccn2)nc(C2CCCN(CCO)C2)n1.O=CO (stereo not drawn)	-14.49%
COc1ccccc1OCCNCCn1cccn1	-4.408%
CC[C@]12CN3C[C@](C)(CN(C1)C3c1[nH]c(=O)[nH]c(=O)c1C)C2=O (stereo partly drawn)	68.87%
Cc1ccc(CN(CCCn2ccnc2)Cc2ccccc2O)s1.O=C(O)CC(O)(CC(=O)O)C(=O)O	35.85%
Cc1ncc2c(n1)C1(CCN(C(=O)C3CC3)CC1)OCC2.Cl	6.327%
CCN1CCCc2cc(-c3cncn3C(C)CN3CCOCC3)ccc21.Cl (stereo not drawn)	-27.45%
Cc1ccc(CN(CCCN2CCOCC2)Cc2cnc(C)n2C)o1.O=C(O)CC(O)(CC(=O)O)C(=O)O	-5.16%
COc1c(CNC(c2ccccc2)c2nccn2C)c(C)nn1C (stereo not drawn)	-17.9%
Cc1cccc(C(=O)N2C[C@@H]3COC[C@@H](CC(=O)N4CCCC4)[C@@H]3C2)n1.O=C(O)C(F)(F)F	-12.77%
N#Cc1ccc(C(=O)N2CC[C@H]3[C@H]2CCN3CC2CCOCC2)cc1.O=C(O)C(F)(F)F	-36.11%
COCC1c2c(cnn2CC2CC2)CCN1Cc1ccsc1.O=C(O)C(F)(F)F.O=C(O)C(F)(F)F (stereo not drawn)	-18.97%
COc1cc(N2CC[C@H]3O[C@@H](C(=O)NC4CCCC4)CC[C@H]32)ncn1.O=C(O)C(F)(F)F	-0.9791%
Cc1cnccc1-c1cnn(CCNC(=O)c2ccccn2)c1C1CC1.Cl	22.13%
COCCN1CC[C@@H]2OC(COCC(=O)N3CCCC3)CC[C@@H]21.O=C(O)C(F)(F)F (stereo partly drawn)	-19.46%
CC(C)Cc1nc(CN(C)c2cc(C(C)C)nc3ccnn23)no1	23.84%
O=C(O)C(F)(F)F.O=C(O)C(F)(F)F.c1cnc(N2CC3(CCN(Cc4cccnc4)C3)C2)nc1	-26.88%
Cl.NC(=O)COc1ccc(CNCc2cc(F)ccc2F)cc1	-36.29%
CO[C@H]1C[C@@H]2CN(C(=O)c3n[nH]c4c3CCCC4)C[C@@H]2C1	-12.29%
CC(C)C(NC(=O)Nc1ccc(F)cc1)C(=O)N(C)C (stereo not drawn)	54.32%
CC(=O)NCC(=O)N1Cc2nccn2CC(COc2cccnc2)C1.O=C(O)C(F)(F)F (stereo not drawn)	-35.06%
Cc1nnc(CSc2n[nH]c(-c3ccccn3)n2)o1	13.15%
CN(C)CCN(C)C(=O)Cn1cccc2cc(-c3ccc(F)cc3)nc1-2	93.82%
CCn1cncc1CN1CCN(CC2(c3ccc(C)cc3)CC2)CC1.Cl	-24.04%
CCCS(=O)(=O)N1C[C@@H](Oc2ncccc2F)[C@H]2OCCC[C@H]21.O=C(O)C(F)(F)F	-14.35%

SMILES	Percent Effect
Cc1noc([C@@H]2C[C@H]3OCC[C@H]3N(S(=O)(=O)c3cccnc3)C2)n1.O=C(O)C(F)(F)F	-33.58%
Cc1nc(C)n(CC2CCCN(CC(=O)Nc3nnc(C)s3)C2)n1 (stereo not drawn)	-28.96%
CCN(Cc1cccc2c1OCO2)CC1CCCO1 (stereo not drawn)	-23.06%
CCOc1ccccc1OCCN(C)Cc1nccn1C	-26.9%
Cc1nc(C2CCCN2Cc2nccn2CC(F)(F)F)no1 (stereo not drawn)	-9.202%
Cc1ccc(N(CC(=O)N2CCCCC2)C(=O)C2CCCO2)cc1 (stereo not drawn)	-0.08324%
O=C(O)C(F)(F)F.c1coc(CN2CCCn3c(nnc3Cn3cccn3)C2)c1	-27.42%
Cc1nccn1CCCn1cncc1-c1ccc2c(c1)CCCN2C.Cl	-22.83%
COc1ccc(CNC(=O)Cn2ccc3sccc3c2=O)cc1	-0.6252%
CCc1noc(CNCC2CCCN2c2cccnn2)n1 (stereo not drawn)	11.99%
CN(C)C(=O)C1(C)CN(Cc2cn(C)c3ccc(F)cc23)CCO1 (stereo not drawn)	64.53%
CCc1c(C)nc2cc(C3CCN(Cc4ccncc4C)C3)nn2c1O (stereo not drawn)	-4.904%
O=C(CC1CC1)N1CCC2(CCCN(CCOc3ccccc3)C2)C1.O=C(O)C(F)(F)F (stereo not drawn)	-8.964%
COc1cc(N2CCC3(CCN(Cc4nccs4)CC3)C2)ncn1.O=C(O)C(F)(F)F	24.13%
O=C(O)C(F)(F)F.O=C1[C@H]2CN(Cc3nccs3)C[C@H]2CN1c1ccsc1	28.97%
CC(C)c1noc(CS(=O)(=O)CC(=O)NCc2cccs2)n1	58.74%
O=C(O)C(F)(F)F.c1cnc(N2CCO[C@@H]3CN(Cc4ccoc4)C[C@@H]3C2)nc1	-2.175%
COCCN1C(=O)CC(N2CCN(c3ccc(OC)cc3)CC2)C1=O (stereo not drawn)	70.99%
COc1cccc(CNC(C)C)c1OCc1ccc(C)cc1.Cl	4.479%
Cl.O=C1CC2(CCCNC2)C(=O)N1Cc1cccc(F)c1 (stereo not drawn)	-11.34%
CC(C)Cn1c(=O)nc2n1C(=O)N(c1ccc(F)cc1)C2	4.992%
Fc1cccc(Cl)c1CNCCCOc1ccccn1	-11.57%
Cc1nnc(NC(=O)CN2CCCC(c3ccn[nH]3)C2)s1 (stereo not drawn)	101.7%
COCC1Cn2nnc(-c3cnn(C)c3)c2CN1Cc1cccs1.O=C(O)C(F)(F)F (stereo not drawn)	17.22%

SMILES	Percent Effect
Cn1ccc(C(=O)N2CCCC(c3cc(O)n(C)n3)C2)n1 (stereo not drawn)	-7.619%
Cc1cc(NC2CCN(c3ccc(F)cc3)CC2)n2nc(C)cc2n1	11.63%
O=C(NCC1CC1)C1CN(c2ncccn2)Cc2ccnn2C1.O=C(O)C(F)(F)F.O=C(O)C(F)(F)F (stereo not drawn)	12.91%
Cc1ccc(C2(O)CCN(Cc3nc(C)n4ccccc34)CC2)nc1	43.96%
COc1cccc(S(=O)(=O)NC(=O)CC2CCCC2)c1	1.853%
Cn1cnc(S(=O)(=O)N2C[C@@H]3CC[C@H](C2)N(Cc2ccccn2)C3)c1	7.06%
CN(C)[C@@H]1CCN(C(=O)c2ccccn2)[C@H]1Cc1cnn(C)c1	76.59%
COCCNC(=O)[C@H]1CO[C@H]2CCN(Cc3cccs3)C[C@H]2C1	78.89%
Cc1cnc(CNC(=O)[C@@]23CCO[C@@H]2CCNC3)cn1.O=C(O)C(F)(F)F	23.9%
CCC(CNC(=O)c1ccccc1Br)N1CCc2ccccc2C1 (stereo not drawn)	-2.045%
CN(C)C(=O)N1CCC[C@]2(C(=O)N(C)C)CN(c3ccccn3)C[C@@H]2C1.O=C(O)C(F)(F)F	-29.23%
CN1CCN(CC2CC2)C(=O)C12CCN(C(=O)CC(F)(F)F)CC2.O=C(O)C(F)(F)F	5.441%
NC[C@H]1CC[C@H](C(NC(=O)C2CC2)c2ccccn2)CC1 (stereo partly drawn)	-11.64%
Cn1nnc2c1CCN(Cc1nccs1)C2COCc1ccccc1.O=C(O)C(F)(F)F (stereo not drawn)	7.839%
Cc1ncsc1CN1CCOC(C)(C(=O)N(C)C)C1 (stereo not drawn)	-16.31%
CC(=O)Nc1nc(CN2CCCC2Cn2cc(C)cn2)cs1 (stereo not drawn)	69.78%
Cc1ccc(C(C)N(C)CCS(=O)(=O)CCC(N)=O)cc1 (stereo not drawn)	68.62%
O=C(Cc1ccccc1)N1C[C@@H]2OCCN(CC3CCCO3)[C@@H]2C1.O=C(O)C(F)(F)F (stereo partly drawn)	-18.47%
Cc1nc(N(C)C)nc2c1COCC21CCN(CC2CC2)C1.O=C(O)C(F)(F)F (stereo not drawn)	4.702%
CC(CCSc1ccccc1)N1CCN(C(=O)c2cccs2)CC1 (stereo not drawn)	96%
Cc1cnn(CC(C)NCc2csc(-c3cnn(C)c3)n2)c1 (stereo not drawn)	-23.56%

Source: ChEMBL document CHEMBL3988442, “University of Dundee, Small-Polar-MMV Screening Library” (2021)
